Bioassay records (PubChem BioAssay)
GALK inhibitor – blocks human galactokinase activity; Purified GALK, Kinase-Glo residual ATP luminescence; Potency, µM (titrated, usually from 57.5 µM), usual class: inhibitors; 270,000 compounds, 0.007% hits
Target sequence (P51570 whole entry, looked up): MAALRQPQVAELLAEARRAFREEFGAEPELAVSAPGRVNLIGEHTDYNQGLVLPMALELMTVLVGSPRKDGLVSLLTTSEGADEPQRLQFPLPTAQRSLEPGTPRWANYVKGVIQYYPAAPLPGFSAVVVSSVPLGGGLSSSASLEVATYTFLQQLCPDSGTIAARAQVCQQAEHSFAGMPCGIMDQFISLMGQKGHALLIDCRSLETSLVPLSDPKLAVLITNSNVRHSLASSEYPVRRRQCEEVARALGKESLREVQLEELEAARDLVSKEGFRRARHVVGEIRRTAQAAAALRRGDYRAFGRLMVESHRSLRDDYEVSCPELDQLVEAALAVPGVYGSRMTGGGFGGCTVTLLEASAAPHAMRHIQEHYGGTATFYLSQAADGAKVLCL
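5 nM enzyme, 35 uM ATP, 100 uM galactose, 20 mM HEPES pH8.0, 5 mM MgCl2; 1 h RT; residual ATP by Kinase-Glo Plus luminescence, qHTS format.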
USP2a block – USP2a (human) protease inhibition; O75604; USP2 core, Ub-CHOP2 coupled fluorogenic reporter, 485/531; Potency, µM (top dose mostly 38.3 µM), usual class: inhibitors; 330,000 compounds, 0.01% hits; AID 463254
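USP2 core (10nM final) preincubated 30min RT with compound in 20mM Tris-HCl pH 8.0, 2mM CaCl2, 2mM beta-mercaptoethanol, 0.05% CHAPS; 25nM Ub-CHOP2 plus 25nM reporter substrate added, fluorescence (Ex485/Em531) read after 60min.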
Eya2 phos inh – Eya2 (human) phosphatase inhibition. Potency, µM (series often up to 76.9 µM), most hits filed as inhibitors. 330,000 compounds, 0.006% hits. AID 488837. recombinant Eya2, OMFP fluorescence dephosphorylation (OMFP is methylfluorescein phosphate). O00167
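Eya2 (0.2 uM) preincubated 10 min at ambient with compound, then OMFP substrate added at 50 uM; 10 min reaction in 50 mM HEPES pH 7.5, 50 mM NaCl, 5 uM MgCl2, 0.05% BSA, 1 mM DTT. Fluorescence read at Ex 485/Em 525 nm.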
ClpP mod – qHTS Assay for Activators of ClpP | Potency, µM (titrated, usually from 57.5 µM) | purified B. subtilis ClpP, FRET peptide cleavage, 20 min | AID 651965, 2013 | ATP-dependent Clp protease proteolytic subunit (Bacillus subtilis (strain 168)), P80244 | 340,000 compounds, 1.9% hits; active means well fitted falling curve with a large enough effect; inconclusive means small, poorly fitted or top-dose-only effect; inactive means no such curve, though single readings can be large or run the other way; further: the source files actives as falling curves though it sought activators and does not explain the sign; nearly all actives have a fitted effect of over 65% in size
Target sequence (P80244 whole entry, looked up): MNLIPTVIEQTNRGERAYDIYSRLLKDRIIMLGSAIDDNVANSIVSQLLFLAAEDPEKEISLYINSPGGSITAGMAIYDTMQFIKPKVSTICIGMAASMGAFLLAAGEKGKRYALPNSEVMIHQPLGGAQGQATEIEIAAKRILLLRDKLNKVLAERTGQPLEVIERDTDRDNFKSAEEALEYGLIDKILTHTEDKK
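Buffer: 100 mM Tris/HCl pH8, 100 mM KCl, 0.05% low protease BSA, 2.5% glycerol, 0.01% Tween-20. ClpP 10 microg/mL final; 20 min RT; delta FRET normalized to ADEP and DMSO controls.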
Numbers stand for hits; i = inactive; ? = inconclusive; nt = no result shown. Shown is part of a subset that was picked to be rich in hits. Unless noted, the call rests on the fitted dose curve; in most records, active means well fitted inhibition curve with a large enough effect; inconclusive means small, poorly fitted or top-dose-only effect, or effect the other way; inactive means flat fitted curve, though single readings scatter.

SMILES | GALK inhibitor | USP2a block | Eya2 phos inh | ClpP mod
Cc1ccc(NS(=O)(=O)c2ccc(NC(=O)C3CCCO3)cc2)cc1 (stereo not given) | i | i | i | 32µM
c1ccc(-c2ccccc2-c2nc(-c3cccnc3)no2)cc1 | i | i | i | i
O=C(c1ccc2ccccc2c1)N1CCN(S(=O)(=O)/C=C/c2ccccc2)CC1 | i | i | i | nt
COCCn1c(-c2ccc(OC(F)(F)C(F)C(F)(F)F)cc2)nc2c1c(=O)[nH]c(=O)n2CC(C)C (stereo not given) | i | i | i | 28µM
CCc1ccccc1NC(=S)N(Cc1cccc(C)c1)c1cccnc1 | i | i | ? | nt
Cc1cc(N)n2ncc(-c3ccc(F)cc3)c2n1 | i | i | i | i
COC(=O)c1ccccc1NS(=O)(=O)c1ccc(F)cc1 | i | i | i | i
CC(C)C1Cc2[nH]c(=O)c(C(=O)O)cc2CO1 (stereo not given) | i | i | i | 35.5µM
COc1cccc(C2CC(=O)Nc3c2c(=O)[nH]c2ncnn32)c1 (stereo not given) | i | i | i | nt
CCOC(=O)Cc1c(C)c2c(C)[nH]nc2oc1=O | i | i | i | i
O=C(c1cccn2c(=O)c3cc(Cl)ccc3nc12)N1CCOCC1 | i | i | i | 18µM
CCN(CC)CCN1C(=O)c2ccccc2NC1c1cc(OC)c(OC)c(OC)c1 (stereo not given) | i | i | i | 13µM
Cc1ccc(Cn2c(SCc3ccc(C(=O)O)cc3)nc3cccnc32)cc1 | nt | nt | nt | 28.2µM
Cc1cc(=O)oc2cc(NC(=O)C(C)Oc3cccc(Cl)c3)ccc12 (stereo not given) | nt | i | i | 10µM
Cc1cc(N2CCOCC2)nc2ccccc12 | i | i | i | 25.1µM
C(=C\c1cc(/C=C/c2ccccc2)ncn1)/c1ccccc1 | i | i | i | 35µM
O=C(N/N=C/c1ccccc1)c1[nH]c2ccc(Br)cc2c1-c1ccccc1 | i | i | i | 22µM
Cc1ccc(CCNc2nc3c(S(=O)(=O)c4ccccc4)nnn3c3ccsc23)cc1 | nt | nt | nt | i
Nc1nc(Nc2ccccc2)nc(N2CCOCC2)c1[N+](=O)[O-] | i | i | i | 16µM
COc1cc2cc(CN(Cc3nnnn3Cc3ccccc3)CC3CCCO3)c(=O)[nH]c2cc1OC (stereo not given) | i | i | i | 28.2µM
O=C(c1coc(=O)c(Br)c1)N1CCCc2ccccc21 | i | i | i | 12.6µM
Cc1cc(C)cc(NC(=O)c2ccc(NC(=O)C3C4CC5OC(=O)C3C5C4)cc2)c1 (stereo not given) | i | i | i | 32µM
Cn1c(N)c(C(=O)COC(=O)CNS(=O)(=O)c2ccc(Cl)c(Cl)c2)c(=O)n(C)c1=O | i | i | i | 32µM
O=C(Nc1cccc(-c2cn3cccnc3n2)c1)c1ccco1 | i | i | i | i
COc1ccc(CCNC(=O)Cc2ccc(NC(=O)N3CCSc4ncccc43)cc2)cc1OC | nt | nt | nt | i
SMILES | GALK inhibitor | USP2a block | Eya2 phos inh | ClpP mod
Cc1ccc(-n2nc(CO)c(C(=O)NCC(c3ccccc3)c3ccccc3)n2)cc1 | nt | nt | nt | i
CC(C)C(OC(=O)c1ccco1)C(=O)NC1CCCC1 (stereo not given) | i | i | i | nt
O=C(c1ccc2nc3ccc(Cl)cc3c(=O)n2c1)N1CCOCC1 | i | i | i | 16µM
CCCNC(=O)C1=C(C)C(=O)OC12CCC(C)CC2 (stereo not given) | i | i | i | i
CCOC(=O)c1cc(-c2ccc(Cl)cc2)nc2onc(C)c12 | i | i | i | nt
Cc1ccc(NC2=Nc3ccccc3CS2)cc1 | i | i | i | i
CCC(c1nnc(SCC(=O)Nc2cc(S(C)(=O)=O)ccc2Cl)n1Cc1ccccc1)N(C)C (stereo not given) | i | i | i | 32µM
COc1ccc(NC(=O)CC2C(=O)N(CCc3ccccc3)C(=S)N2Cc2cccnc2)cc1 (stereo not given) | i | i | i | i
CC(C)NC(=O)c1ccccc1N(Cc1ccccc1)S(C)(=O)=O | i | i | i | i
FC(F)(F)c1nc2nncn2c2c1CCCCC2 | i | i | i | 32µM
CC(=O)N1CCN(c2ccc(NC(=S)NC(=O)c3ccc(C)c([N+](=O)[O-])c3)cc2)CC1 | i | i | i | 32µM
CCOC(=O)COc1ccccc1/C=N\NC(=O)c1cc2c(ccc3ccccc32)o1 | i | i | i | 28µM
CC(C)C(=O)N[C@@H]1c2ccccc2CC[C@H]1OCc1ccccc1 | nt | i | i | i
Cc1cc(N2CCN(c3ccccc3Cl)CC2)n2cc(-c3ccccc3)nc2n1 | i | i | i | 14µM
CN1C(=S)SC(N2OC3C(=O)N(c4ccccc4)C(=O)C3C2c2ccc(Cl)cc2)C1(C)C (stereo not given) | i | i | i | 28.2µM
O=C(CCNC(=O)c1ccc(Br)cc1)Nc1ccccc1N1CCOCC1 | nt | i | i | i
CCCc1n[nH]c2c1C(=O)CC(C)(C)C2 | i | i | i | i
Cc1ccc(-n2nc3c(c2NC(=O)c2ccco2)CS(=O)C3)c(C)c1 (stereo not given) | nt | i | i | 25.1µM
CCOC(=O)Nc1cc2c(C)cc(=O)oc2cc1C | i | i | i | 16µM
CCOc1ccc(Nc2oc(-c3ccc(COc4ccc(C)cc4)o3)nc2C#N)cc1 | nt | nt | nt | i
CCCn1c(=O)[nH]c(=O)c2c1nc(-c1ccc(C(F)(F)F)cc1)n2CCOC | i | i | i | nt
CCCn1c(/C=C/c2ccco2)nc2ccccc21 | i | i | i | i
Cc1ccc(-c2nnn(CC(=O)Nc3ccc4nn(-c5ccccc5)nc4c3)n2)o1 | i | i | i | 14µM
N#Cc1ccc2c(c1)nc1ccccn12 | i | i | i | nt
COc1cc2cc(CN(CCO)S(=O)(=O)c3ccccc3Cl)c(=O)[nH]c2cc1OC | i | i | i | 28µM
SMILES | GALK inhibitor | USP2a block | Eya2 phos inh | ClpP mod
CSc1nc(C)cc(/C=C\c2ccccc2)c1C#N | i | i | i | 28µM
COc1ccc(NC(=O)CSc2nnc(-c3ccccn3)n2-c2ccccc2)cc1OC | i | i | i | i
O=C(O)CCc1nn2c3ccccc3n(CC(=O)O)c2nc1=O | i | i | i | nt
N/C(=N\OC(=O)COc1ccccc1Cl)c1ccccn1 | i | i | i | 14.1µM
COc1ccc(C2Nc3ccccc3C(=O)N2Cc2ccco2)cc1COc1ccccc1F (stereo not given) | i | i | i | 14µM
O=C(Cc1ccccc1)NCC(=O)N1CCN(Cc2cccc(Cl)c2)CC1 | nt | i | i | i
Cc1cc(C)cc(C(=O)Nc2c(C(=O)Nc3ccccc3F)oc3ccccc23)c1 | nt | nt | nt | 13µM
Cc1cc(OCC(=O)OCC(=O)N2c3ccccc3NC(=O)C2(C)C)ccc1Cl | nt | i | i | i
Clc1nnc(NC2CCCCC2)c(Cl)c1Cl | nt | nt | nt | i
